Measured values as given in PubChem BioAssay AID540303 (National Center for Advancing Translational Sciences (NCATS), 2011).
Out of some 330,000 compounds screened, about 1,000 (0.3%) were called active. About 3% were inconclusive and are not listed. Calls come from the whole dose curve; as a rule, active = well fitted inhibition curve with a large enough effect; inconclusive = small, poorly fitted or top-dose-only effect; inactive = no such curve, though single readings can be large or run the other way; tested in mouse RAW 264.7 cells. The full list was thinned out, with actives kept by preference.

Assay: qHTS for Inhibitors of Cell Surface uPA Generation; note: nearly all actives have a fitted effect of over 55% in size
Details: cell surface uPA generation assay; series mostly up to 38.3 µM; activity change, negative = inhibition: at the top concentration
Excerpt: The overall objective of this project is to perform a quantitative high throughput screen (qHTS) to identify novel compounds that inhibit the generation of cell surface urokinase activity. The urokinase plasminogen activator (uPA) is one of the two primary endogenous systems that mediate plasminogen activation into plasmin. Members of this system, including uPA and its receptor (uPAR), are overexpressed in several malignant tumors. This system plays a major role in adhesion, migration, invasion and metastasis of cancer cells. Small molecule inhibitors of the uPA system will serve as probes to understand the molecular mechanisms of the uPA cascade and better understanding the microenvironmental circumstances that facilitate the activation of plasminogen by uPA, and finally may provide novel candidate agents for anticancer drug therapy.
[…] […] Upon inhibition of the uPA activation cascade, the subsequent cell surface uPA activity-dependent translocation of LF into the cytoplasm is inhibited. ATP-Lite is used to measure intracellular ATP concentrations, which remain increased if LF entry into the cytoplasm is inhibited. This validation assay was performed using a small set of validation compounds.
NIH Chemical Genomics Center [NCGC]
NIH Molecular Libraries Probe Centers Network [MLPCN]
Assay Submitter (PI): Thomas Bugge, National Institute of Dental and Craniofacial Research, NIH
Cultured RAW 264.7 were dispensed into 1536-well clear bottom, white walled tissue culture plates at a density of 4000 cells/well and were incubated overnight (12-16 h) at 37 C in a 5% CO2 incubator. Serially diluted compounds in 23 nl DMSO were added to cells. […] Compound and reagent-treated plates were incubated for 24 h at 37 C in a 5% CO2 incubator. Perkin Elmer ATPlitetrade mark 1 step (3 ul) was then added to each well. Luminescence was detected using a Perkin Elmer ViewLuxtrade mark plate reader.
1.Dispensing RAW 264.7 cells into 1536-well, white walled tissue culture plates at a density of 4000 cells/well (4 uL).
2.Incubation at 37 C in a 5% CO2 incubator overnight.
3.Serially diluting compounds (1:5 serial dilution; 0.0024 uM to […] final concentration) in 23 nl DMSO.
5.Incubating the compound and reagent-treated plates for 24 hours at 37 C in a 5% CO2 incubator.
6.Adding ATP-Lite (3 ul).
7.Reading plates by ViewLux with an exposure length of 5 seconds.
% is set by controls: 0 for no effect and ±100 for the full control effect; potency is the fitted concentration of half-maximal effect.

Potency, active:
CN(c1ccc2nc3ccccc3c(=O)n2n1)C1CCCCC1 794 nM
O=C(NCc1ccc2c(c1)OCO2)c1cc([N+](=O)[O-])ccc1N1CCOCC1 2820 nM
CCN1CCN(CCNC(=O)c2ccc(/C=C3/Sc4ccccc4N(Cc4cccc(C)c4)C3=O)cc2)CC1 6310 nM
Oc1ccc(Br)cc1/C=N/Nc1ccccn1 2820 nM
COc1ccc(CNc2nc(NCc3ccc(OC)cc3)c3ncn(C4CCCC4)c3n2)cc1 1410 nM
OCCCNc1nccc(-c2cc(Nc3cccc(Cl)c3)ncn2)n1 1580 nM
Clc1ccc(-c2cc(-c3ccccn3)on2)c(Cl)c1 891 nM
COc1ccc(-c2cc3ncccc3cn2)cc1 10000 nM
COc1ccc(-c2cn3ccc(C)cc3n2)cc1 1000 nM
COc1ccc(C(=O)c2c3ccc([N+](=O)[O-])cc3[n+]([O-])n2CCCN)cc1 794 nM

Activity change, negative = inhibition, inactive:
O=C(Nc1ccc(S(=O)(=O)Nc2nccs2)cc1)c1cc(-c2ccncc2)nc2ccccc12 1.2%
Cc1ccc(-c2cn3cc([N+](=O)[O-])ccc3n2)cc1 -15%
O=C(O)c1ccc(Cn2cnc3c(=S)nc[nH]c32)cc1 -3.45%
CCCOc1ccc(Cn2ccnc2)cc1[N+](=O)[O-] 11.6%
NC(=O)c1ncn([C@@H]2O[C@H](CNCc3cnc(N4CCOCC4)s3)[C@@H](O)[C@H]2O)n1 3.82%
CC(C)=CCc1ccc(O)c(=O)cc1C(C)C -14.1%
CC(CNC(=O)Cn1cnc2c(OCc3ccccc3)ncnc21)c1ccccc1 (configuration not stated) 6.59%
COc1ccccc1N1CCN(C(=O)c2ccc(Cl)c(S(=O)(=O)N3CCCC3)c2)CC1 -0.654%
Nc1ncnc2c1cnn2C1CC(O)C(CO)O1 (configuration not stated) 1.67%
O=c1[nH]c2c(c(=O)n1-c1ccccc1)CCO2 3.17%
COCC(=O)N(C)[C@H]1C[C@H]2c3cc(Oc4ccccc4C)ccc3CCN2C(=O)[C@H]1[C@H](C)O -8.04%
CC(=O)OC1CCC2C3CCC4=C(CC(F)C(=O)C4)C3CCC12C (configuration not stated) -1.93%
Oc1ccc(Br)cc1C=Nc1ccc2[nH]ncc2c1 -8.16%
Oc1ccc(/C=N/Nc2ccc(C(F)(F)F)cn2)cc1O -7.76%
C[C@@H]1ON(C)[C@H]2C[C@H]3c4cc(N5CCN(C)CC5)ccc4CCN3C(=O)[C@@H]12 10.6%
COc1ccc(CNc2ncnc3ccccc23)cc1 2.13%
COc1ccc(CNC(=O)C2CCCC2)cc1 0.576%
NS(=O)(=O)c1cccnc1Nc1cccc(Cl)c1 5.06%
OCCCNc1nc(-c2ccccc2)c2cc(Cl)ccc2n1 -2.2%
NC1=NOC(=O)C1C1CCCCC1 (configuration not stated) 2.75%
CCCCN(C(=O)CSCc1ccc(C)cc1)c1c(N)n(Cc2ccccc2)c(=O)[nH]c1=O -5.42%
Nc1ccc2c(c1)C(=Cc1cccnc1)c1ccccc1-2 -4.54%
O=C1c2ccccc2C(=O)N1Cc1cc(-c2ccccc2Cl)no1 -7.69%
COn1c(-c2ccc(Cl)cc2Cl)nc2ncccc21 -0.408%
CN(O)C(=S)c1ccccc1 -5.86%
CCc1c(Nc2ccccc2C)nc(N)[nH]c1=O 0.701%
CCN(CC)S(=O)(=O)c1cccc(NC(=O)c2ccc(S(=O)(=O)N3CCCC3)cc2)c1 2.72%
COc1ccc(-c2cn3cccnc3n2)cc1 -8.17%
COc1ccc(-c2nnc(-c3ccc4ccccc4c3)o2)cc1 3.79%
COc1ccc(/C=C/C(=O)OCC(=O)N2CCN(S(=O)(=O)c3ccc(C)cc3C)CC2)cc1OC -25.9%
COc1cc(C(=O)CCc2ccc3c(c2)OCO3)cc(OC)c1OC 1.46%
S=C(Nc1ccccc1)Nc1ccc2ccccc2c1 0.245%
CCN(CC)S(=O)(=O)c1ccc(-c2cn3ccc(C)cc3n2)cc1 -29.7%
Cc1ccn2cc(C(=O)NC3CCN(Cc4ccccc4)CC3)nc2c1 4.62%
O=c1ccn([C@@H]2O[C@H](CNS(=O)(=O)c3cc4ccccc4s3)[C@@H](O)[C@H]2O)c(=O)[nH]1 5.53%
O=C(NN=Cc1ccccc1)c1ccccc1 -9.51%
CC(=O)N1CCc2ccc(N)cc21 3.65%
COc1ccc2c(c1)c(=Cc1ccc(N(C)C)cc1)c1cc(-c3ccccc3)[n+](C)n12 -7.82%
O=[N+]([O-])c1cc2ccccc2nc1-c1ccccc1 -3.87%
COc1ccc2c(C(=O)c3ccc(C)cc3)n(CCC(N)=O)[n+]([O-])c2c1 -0.295%
COc1ccc(C(=O)CC(=O)C(=O)Nc2cc([N+](=O)[O-])ccc2OC)cc1 -10.5%
CC/C(=C(/c1ccccc1)c1ccc(OCC[N+](C)(C)C)cc1)c1ccccc1 -1.1%
